High-throughput results as filed in PubChem BioAssay.
ATXN viability: Viability Counterscreen for Primary qHTS for Inhibitors of ATXN expression; S2 cells (HEK-293 line with an ATXN2-luciferase reporter) viability, CellTiter-Fluor protease fluorescence, 24 h; Potency, µM (highest dose often 56.7 µM), hits mostly cytotoxic; actives 0.49% (n = 400,000); AID 651635, 2014; also: nearly all actives have a fitted effect of over 40% in size
TGFb inhibitor: qHTS for Inhibitors of TGF-b. HepG2 CAGA-GFP TGF-b/SMAD3 reporter, GFP fluorescence, 18 h; TGF-beta stimulated, 500 pg/mL final. Potency, µM (highest dose often 46.1 µM), for the others: at the top dose activity, negative = inhibition, hits mostly inhibitors. actives 1.2% (n = 410,000); also: % is scaled to controls: 0 for no effect and ±100 for the full control effect; nearly all actives have a fitted effect of over 65% in size
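Smad-responsive CAGA-GFP expression was quantified in HEPG2 cells exposed to compounds and 500 pg/mL final TGF-beta for 18 h at 37 degrees C; unstimulated wells defined full inhibition.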
HepG2 tox: qHTS for Inhibitors of TGF-b: Cytotox Counterscreen. actives 0.76% (n = 410,000). Potency, µM (titrated, usually from 46.1 µM), inactives show at the highest dose activity change, negative = cytotoxicity, actives largely listed as cytotoxic. HepG2 CAGA-GFP viability, ATP luminescence, 18 h
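CellTiter-Glo luminescence gave cytotoxicity after 18 hours at 37 degrees C. The cells were HepG2 CAGA-GFP in 1% FBS DMEM, stimulated with 500 pg/mL TGF-beta after compound addition. %Activity was normalised to no-cell wells (complete cell-killing) and DMSO (no toxicity), and curves were fitted and classified.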
12-LOX inh: Primary qHTS assay for inhibitors of human arachidonate 12S-lipoxygenase (ALOX12): Round 2; actives 1.1% (n = 580,000); Potency, µM (series often up to 108 µM), for inactives: top-dose activity change, negative = inhibition, hits mostly inhibitors; Polyunsaturated fatty acid lipoxygenase ALOX12 (Homo sapiens), P18054; purified 12hLO, xylenol orange hydroperoxide absorbance; also: % is scaled to controls: 0 for no effect and ±100 for the full control effect
Target sequence (P18054 whole entry, looked up): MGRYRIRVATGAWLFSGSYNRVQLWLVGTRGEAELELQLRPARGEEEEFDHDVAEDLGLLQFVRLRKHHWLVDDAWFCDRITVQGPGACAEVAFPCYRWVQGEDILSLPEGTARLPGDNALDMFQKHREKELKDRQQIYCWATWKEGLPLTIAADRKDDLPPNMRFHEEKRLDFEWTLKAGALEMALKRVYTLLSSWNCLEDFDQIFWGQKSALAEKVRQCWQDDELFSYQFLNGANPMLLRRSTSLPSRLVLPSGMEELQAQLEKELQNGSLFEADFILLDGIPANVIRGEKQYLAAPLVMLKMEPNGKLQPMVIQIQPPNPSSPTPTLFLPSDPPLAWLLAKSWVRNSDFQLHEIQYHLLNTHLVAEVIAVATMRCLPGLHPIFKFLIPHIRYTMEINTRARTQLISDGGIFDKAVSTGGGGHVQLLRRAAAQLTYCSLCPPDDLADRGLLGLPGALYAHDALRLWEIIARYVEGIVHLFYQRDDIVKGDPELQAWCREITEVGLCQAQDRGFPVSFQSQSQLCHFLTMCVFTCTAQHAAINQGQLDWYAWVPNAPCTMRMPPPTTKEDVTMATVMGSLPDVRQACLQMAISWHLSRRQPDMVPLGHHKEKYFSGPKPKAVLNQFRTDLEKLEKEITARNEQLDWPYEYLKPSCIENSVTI
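Hydroperoxide product was detected by ferrous iron/xylenol orange as the 573 to 405 nm absorbance ratio. Arachidonic acid at 40 uM (final) was turned over for 30 min at room temperature by 150 nM human 12hLO, pH 7.0 Hepes buffer, after 15 min compound preincubation.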
ATXN2 expr inh: Primary qHTS for Inhibitors of ATXN expression; HEK-293 ATXN2-luciferase reporter, luminescence, 24 h; Potency, µM (highest dose often 57 µM), for the others: at the highest dose activity change, negative = inhibition, actives largely listed as inhibitors; actives 0.72% (n = 360,000); AID 1745845, 2022; also: % is scaled to controls: 0 for no effect and ±100 for the full control effect; nearly all actives have a fitted effect of over 55% in size
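qHTS (up to 57 uM final) was run with 24 h compound exposure of reporter cells at 37 °C. Each well was multiplexed: SteadyGlo luminescence measured ATXN2-luciferase expression after a fluorogenic Gly-Phe-AFC viability readout (25 uM final).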
* = called active by the depositor; i = inactive; u = inconclusive; x = no result given; [ ] = dose if it differs, or a comment. This is a sample that favours compounds with a hit; in the whole collection about 2.7% have one here. Calls follow the shape of the dose curve; as a rule, active = well fitted curve in the direction sought with a large enough effect; inconclusive = small, poorly fitted or top-dose-only effect, or another doubt; inactive = no such curve, though single readings can be large; an effect the other way counts as inactive or inconclusive. Potency is read from the fitted curve at half-maximal effect.

SMILES	ATXN viability	TGFb inhibitor	HepG2 tox	12-LOX inh	ATXN2 expr inh
O=C(Nc1ccc2ccccc2c1)c1cnccn1	i	-8%	0%	0%	29%
COc1ccc(CN(C)Cc2c(O)ccc3ccccc23)cc1	i	0%	0%	10µM*	20%
OC[C@@H]1CN(Cc2ccc(-c3ccccc3)cc2)C[C@H](n2cnc3c(NC4CCC4)ncnc32)O1	18µM*	u	-19%	u	u
Cc1ccc(/C=N\NC(=O)c2cccnc2)s1	x	x	x	0%	x
CC(C)C(C)N(C)Cc1nnc(-c2ccc(Br)o2)o1 (stereo not given)	x	x	x	22%	x
O=C(N[C@@H](CO)c1ccccc1)c1cc(COc2cccc(F)c2)[nH]n1	x	x	x	29%	x
Nc1ncnc2c1ncn2[C@@H]1O[C@H](COP(=O)(O)OP(=O)(O)O)[C@@H](O)[C@H]1O	x	x	x	-8%	x
O=C(CC12CC3CC(CC(Br)(C3)C1)C2)NCc1cc(F)cc(F)c1	x	x	x	2%	x
Cc1ccc(NC(=O)C2=C(c3ccccc3)NC(=S)NC2c2ccc(C(C)(C)C)cc2)cc1 (stereo not given)	x	x	x	14µM*	x
Cc1ccc2nc(SCC3CCCCO3)[nH]c2c1 (stereo not given)	i	-3%	25%	-3%	11µM*
FC(F)(F)c1ccccc1Cc1c(-c2ccc(Cl)cc2)nc2ccc(Cl)cn12	i	u	-40%	u	58%
Cc1cc(NC(c2cccnc2)c2ccc3cccnc3c2O)no1 (stereo not given)	i	-29%	4%	-8%	4µM*
Cc1cccc(OCC2(CNCc3c(C)noc3C)C[C@@H](O)[C@@H](O)C2)n1 (stereo not given in full)	x	x	x	32µM*	x
Cc1ccc(C(=O)N/C(=C\c2ccccc2F)c2nc(=S)[nH][nH]2)cc1	i	-15%	-8%	u	16%
Cc1ccc(/C=C(/C#N)C(=O)NC2CCCC2)cc1C	x	x	x	29%	x
Cc1sc2c(c1C)CN(C(C)C)CN2C(=O)c1ccccc1	x	x	x	6.3µM*	x
Cc1cccc(OC[C@H]2C[C@@H](NCc3cccc4c3OCO4)[C@H](O)[C@@H]2O)n1	x	x	x	20µM*	x
C=CCc1cc(/C=C/c2nc(O)c([N+](=O)[O-])c(=O)[nH]2)cc(OC)c1O	u	8%	9%	40µM*	-30%
Cc1ccc2[nH]c3c(c2c1)CCCC3NC(=O)CCl (stereo not given)	u	u	18µM*	x	u
CC(C)CN(Cc1c(O)ccc2ccccc12)CC(C)C	i	u	-5%	40µM*	-17%
O=c1cc2oc3cc(O)c(O)cc3c(-c3ccccc3[N+](=O)[O-])c-2cc1O	16µM*	-24%	-15%	u	x
O=S(=O)(Nc1ccc(-c2cn3ccsc3n2)cc1)c1ccccc1	x	x	x	35µM*	x
CCOC(=O)CSc1nc2ccc(NC(=O)c3ccc(Cl)cc3)cc2s1	i	u	-56%	-4%	8%
COc1ccc(CCNc2ncnc3c2cnn3-c2cccc(Cl)c2)cc1	i	-4%	-19%	40µM*	-8%
O=C(CSc1n[nH]c(-c2ccccc2)n1)c1ccc(O)c(O)c1	i	-29%	-19%	2.5µM*	0%
SMILES	ATXN viability	TGFb inhibitor	HepG2 tox	12-LOX inh	ATXN2 expr inh
OC(COC(c1ccccc1)c1ccccc1)CN1CCc2ccccc2C1 (stereo not given)	i	-7%	-28%	1%	-10%
O=Cc1[nH]c2ccccc2c1Cl	x	x	x	-8%	x
COc1ccc(C(=O)Nc2ccc3oc(-c4ccccc4C)cc(=O)c3c2)cc1OC	x	x	x	-4%	x
COc1ccc(C(=O)N2CC(Oc3ccccc3-c3nc(-c4cnccn4)no3)C2)cn1	x	x	x	-8%	x
COc1ccc([N+](=O)[O-])c(S(=O)(=O)c2ccccc2)n1	x	3.2µM*	14µM*	-160%	12µM*
CCOC(=O)C1CCCN(S(=O)(=O)c2cc(-c3nc(-c4ccc(Cl)cc4)no3)sc2C)C1 (stereo not given)	x	x	x	2%	x
Cc1cc(-c2ccc(N=Nc3ccc4c(S(=O)(=O)O)cc(S(=O)(=O)O)c(N)c4c3O)c(C)c2)ccc1N=Nc1ccc2c(S(=O)(=O)O)cc(S(=O)(=O)O)c(N)c2c1O	13µM*	x	x	159%	x
CCOC(=O)N1CCN(c2ncnc3scc(-c4ccc(Cl)cc4)c23)CC1	i	16µM*	-26%	x	x
CN(C(=O)CC1C(=O)NCCN1Cc1cccc(F)c1F)C1CCOCC1 (stereo not given)	i	14%	0%	7.1µM*	3%
COC(=O)C1=C(C)N(c2cccc(C)c2)C(=S)NC1c1ccc(-n2ccnc2)cc1 (stereo not given)	x	x	x	40µM*	x
CCCCC[C@H](O)/C=C/C1C(=O)C=C[C@H]1C/C=C\CCCC(=O)OC (stereo not given in full)	x	22µM*	-76%	u	u
Cc1cccc2c1Sc1ccc(Cl)cc1CC2N1CCNCC1 (stereo not given)	16µM*	u	-156%	x	u
CC(C)=CCC/C(C)=C/Cc1c(O)ccc(C(=O)/C=C/c2ccc(O)cc2)c1O	32µM*	u	-110%	1%	u
Cc1cc(C)cc(NC(=S)N(Cc2ccc(Cl)cc2)Cc2ccc(C(=O)O)cc2)c1	i	-14%	-13%	35µM*	-16%
Cc1ccc(Cc2c(C3CCCCC3)nc3ccc(C)cn23)cc1	13µM*	u	-56%	u	16µM*
S=C(NCc1ccccc1)NCc1cccc(Cl)c1	i	-26%	-15%	u	1%
O=C(N(c1ccccc1)c1ccccc1)N(c1ccccc1)c1ccccc1	u	16µM*	-10%	22%	x
O=C1NC(=O)[C@@H](c2cn3c4c(cccc24)CCC3)[C@H]1c1c[nH]c2ccccc12	x	x	x	-17%[57.4 µM]	-21%
N#CC1=C(N)NC(=S)C(C(N)=O)C1c1ccc([N+](=O)[O-])cc1 (stereo not given)	i	15%	-1%	45µM*	-13%
CCOC(=O)Nc1ccc(NS(=O)(=O)c2ccc(F)cc2C)cc1	x	x	x	25µM*	x
NC(c1csc(NC(=O)Nc2cccc(Cl)c2)n1)C1CCCCC1 (stereo not given)	28µM*	u	-105%	u	u
COc1ccc(-c2cc3nc(CCl)[nH]c(=O)c3s2)cc1	i	u	22µM*	u	13µM*
CCOc1ccc(Cn2cnc3c2c(=O)n(C)c(=O)n3C)cc1OCC	x	x	x	-38%	x
Cc1ccc(OCc2nc(C#N)c(NCc3ccncc3)o2)c(C)c1	x	x	x	-18%	x
Cc1ccc(NC(=S)NNC(=S)NNc2ccccc2)cc1C	u	-4%	-48%	40µM*	x
